# Measured values from the supplement of paper PMC10849652.
# Targets with a hit are over-represented here; the source holds about 7,900 in all. About 0.6% of all pairs of compound and target were hits. Values without a mark were called inactive.
# What was measured:
# Experiment in all cases: log2 fold change, soluble protein after heating vs DMSO (PISA); higher = thermal stabilisation; K562 cells, 10 uM, 30 min; active = over 0.2 and 3.5 SD of the protein, either way, in both replicates (recomputed)
# [1] = compound: CC1=C(C=C(C=C1)NC(=O)C2=CC(=CC=C2)C(C)(C)C#N)NC3=CC4=C(C=C3)N=CN(C4=O)C
# How it was run: (§1)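 For each measurement, 10 μM compound was applied for 30 min to K562 cells at 2×10^6 cells/mL. Aliquots were heated for 3 min across 48°C-58°C, pooled, and extracted in PBS with 0.5% NP-40 at 4°C; the supernatant after 21,000xg for 90 min was soluble protein. This was quantified by TMTpro 16plex LC-MS/MS with channel sums equalised, and thermal stability was reported relative to control samples from duplicates, on a log2 fold-change scale.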
# [2] = compound: CC1=C(C=C(C=C1)NC(=O)C2=CC(=CC=C2)N(C)C)NC(=O)C3=CC=C(C=C3)O
# How it was run: as §1
# [3] = compound: CC1=CC=C(C=C1)SC2=C3C=C(SC3=CN=C2)C(=O)N
# How it was run: as §1
# [4] = compound: CC1=NC(=CC=C1)C2=C(N=C(N2)C(C)(C)C)C3=CC4=NC=CN=C4C=C3
# How it was run: as §1
# Nexturastat A = compound: CCCCN(Cc1ccc(C(=O)NO)cc1)C(=O)Nc1ccccc1 [Nexturastat A]
# How it was run: as §1
# vemurafenib = compound: CCCS(=O)(=O)Nc1ccc(F)c(C(=O)c2c[nH]c3ncc(-c4ccc(Cl)cc4)cc23)c1F [vemurafenib]
# How it was run: as §1
# [5] = compound: CCCS(=O)(=O)Nc1ccc(F)c(C(=O)c2c[nH]c3ncc(Cl)cc23)c1F
# How it was run: as §1
# [6] = compound: CCCc1cc(C)[nH]c(=O)c1CNC(=O)c1cc(-c2ccnc(N3CCN(C)CC3)c2)cc2c1cnn2C(C)C
# How it was run: as §1
# givinostat = compound: CCN(CC)Cc1ccc2cc(COC(=O)Nc3ccc(C(=O)NO)cc3)ccc2c1 [givinostat]
# How it was run: as §1
# barasertib = compound: CCN(CCCOc1ccc2c(Nc3cc(CC(=O)Nc4cccc(F)c4)[nH]n3)ncnc2c1)CCOP(=O)(O)O [barasertib]
# How it was run: as §1
# [7] = compound: CC[C@@H]1C(=O)N(C)c2cnc(Nc3ccc(C(=O)NC4CCN(C)CC4)cc3OC)nc2N1C1CCCC1
# How it was run: as §1
# volasertib = compound: CC[C@@H]1C(=O)N(C)c2cnc(Nc3ccc(C(=O)N[C@H]4CC[C@H](N5CCN(CC6CC6)CC5)CC4)cc3OC)nc2N1C(C)C [volasertib]
# How it was run: as §1
# [8] = compound: CC[C@H](C)N1C=C(C2=C(C=C(C=C21)C3=CN=C(C=C3)N4CCNCC4)C(=O)NCC5=C(C=C(NC5=O)C)C)C
# How it was run: as §1
# epoxomicin = compound: CC[C@H](C)[C@@H](C(=O)N[C@@H]([C@@H](C)O)C(=O)N[C@@H](CC(C)C)C(=O)[C@]1(CO1)C)NC(=O)[C@H]([C@@H](C)CC)N(C)C(=O)C [epoxomicin]
# How it was run: as §1
# [9] = compound: CCn1c(C(=O)N(C2CC2)C2CC2)cc2c3c(ncn3C)c(Nc3cc(C)n(C)n3)nc21
# How it was run: as §1
# [10] = compound: CCn1cc(-c2ccnc3[nH]c(-c4cccc(CN(C)C)c4)cc23)c(-c2ccc(NC(=O)N(C)C)cc2)n1
# How it was run: as §1
# [11] = compound: CN(C)CC(=O)Nc1ccc2[nH]c(=O)c3ccccc3c2c1
# How it was run: as §1
# rosiglitazone = compound: CN(CCOC1=CC=C(C=C1)C[C@H]2C(=O)NC(=O)S2)C3=CC=CC=N3 (racemic) [rosiglitazone]
# How it was run: as §1
# [12] = compound: CN1C2=C(C3=C1C(=O)N(N=C3)CC4=CC(=CC=C4)N)SC(=C2)S(=O)C
# How it was run: as §1
# [13] = compound: CN1CCC(CNc2ccc3ncc(-c4cccc(OC(F)(F)F)c4)n3n2)CC1
# How it was run: as §1
# Chain of UniProt Q96BN8 (Q96BN8 whole entry, looked up): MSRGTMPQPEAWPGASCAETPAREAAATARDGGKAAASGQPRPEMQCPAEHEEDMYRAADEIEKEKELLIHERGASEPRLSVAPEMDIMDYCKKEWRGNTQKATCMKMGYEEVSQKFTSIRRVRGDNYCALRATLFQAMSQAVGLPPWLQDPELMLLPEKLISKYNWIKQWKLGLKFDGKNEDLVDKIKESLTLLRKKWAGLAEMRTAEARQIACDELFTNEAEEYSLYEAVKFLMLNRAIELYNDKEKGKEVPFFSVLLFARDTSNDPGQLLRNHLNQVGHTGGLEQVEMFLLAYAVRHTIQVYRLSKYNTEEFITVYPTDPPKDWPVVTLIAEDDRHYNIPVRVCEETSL
# Chain of UniProt P20585 (P20585 whole entry, looked up): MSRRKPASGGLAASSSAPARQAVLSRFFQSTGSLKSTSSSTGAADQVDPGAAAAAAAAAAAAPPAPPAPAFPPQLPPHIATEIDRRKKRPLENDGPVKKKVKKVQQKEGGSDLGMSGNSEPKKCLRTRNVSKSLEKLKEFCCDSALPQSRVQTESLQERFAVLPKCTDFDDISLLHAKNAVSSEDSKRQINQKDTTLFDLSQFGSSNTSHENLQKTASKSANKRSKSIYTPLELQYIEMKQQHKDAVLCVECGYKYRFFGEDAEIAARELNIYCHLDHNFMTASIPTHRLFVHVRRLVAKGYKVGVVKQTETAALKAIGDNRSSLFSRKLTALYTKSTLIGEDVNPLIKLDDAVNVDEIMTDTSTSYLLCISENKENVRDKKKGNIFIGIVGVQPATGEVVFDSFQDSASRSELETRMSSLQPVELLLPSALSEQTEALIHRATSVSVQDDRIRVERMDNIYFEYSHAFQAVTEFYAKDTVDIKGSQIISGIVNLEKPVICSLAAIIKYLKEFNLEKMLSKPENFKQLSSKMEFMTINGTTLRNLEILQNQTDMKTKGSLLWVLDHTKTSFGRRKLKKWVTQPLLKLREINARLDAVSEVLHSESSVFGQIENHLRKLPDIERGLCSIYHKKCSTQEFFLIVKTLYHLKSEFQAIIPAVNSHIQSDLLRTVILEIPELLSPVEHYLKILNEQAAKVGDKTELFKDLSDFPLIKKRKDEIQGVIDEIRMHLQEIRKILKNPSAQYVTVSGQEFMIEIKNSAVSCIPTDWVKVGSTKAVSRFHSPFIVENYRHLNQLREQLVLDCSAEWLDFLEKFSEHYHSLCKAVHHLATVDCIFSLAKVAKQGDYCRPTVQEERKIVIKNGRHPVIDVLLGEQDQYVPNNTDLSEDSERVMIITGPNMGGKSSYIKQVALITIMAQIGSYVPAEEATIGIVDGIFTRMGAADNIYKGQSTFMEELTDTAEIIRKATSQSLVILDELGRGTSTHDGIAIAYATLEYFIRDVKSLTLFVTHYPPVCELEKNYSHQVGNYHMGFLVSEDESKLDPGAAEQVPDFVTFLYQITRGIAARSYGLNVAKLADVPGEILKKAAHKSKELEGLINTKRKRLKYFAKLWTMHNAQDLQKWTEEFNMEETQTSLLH
# Chain of UniProt Q9H8H0 (Q9H8H0 whole entry, looked up): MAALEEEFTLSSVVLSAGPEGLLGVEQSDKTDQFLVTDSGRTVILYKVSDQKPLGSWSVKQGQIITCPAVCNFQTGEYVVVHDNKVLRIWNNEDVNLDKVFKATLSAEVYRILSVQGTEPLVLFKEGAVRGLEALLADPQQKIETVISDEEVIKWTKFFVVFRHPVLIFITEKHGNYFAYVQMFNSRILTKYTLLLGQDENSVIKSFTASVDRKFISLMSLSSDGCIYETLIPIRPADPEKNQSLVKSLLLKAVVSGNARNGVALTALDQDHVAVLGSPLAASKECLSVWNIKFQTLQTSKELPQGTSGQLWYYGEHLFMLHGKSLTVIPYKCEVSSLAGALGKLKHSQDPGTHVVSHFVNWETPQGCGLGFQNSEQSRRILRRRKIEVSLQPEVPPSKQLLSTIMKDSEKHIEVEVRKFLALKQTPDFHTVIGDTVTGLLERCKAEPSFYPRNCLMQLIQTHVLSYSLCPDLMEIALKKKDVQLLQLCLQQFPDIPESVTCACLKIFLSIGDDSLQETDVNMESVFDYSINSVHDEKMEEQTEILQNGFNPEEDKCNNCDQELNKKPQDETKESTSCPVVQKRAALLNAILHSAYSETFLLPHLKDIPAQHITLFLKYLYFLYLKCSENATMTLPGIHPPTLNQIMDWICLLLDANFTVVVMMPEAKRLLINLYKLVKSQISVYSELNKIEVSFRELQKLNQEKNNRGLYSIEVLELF
# Chain of UniProt Q08J23 (Q08J23 whole entry, looked up): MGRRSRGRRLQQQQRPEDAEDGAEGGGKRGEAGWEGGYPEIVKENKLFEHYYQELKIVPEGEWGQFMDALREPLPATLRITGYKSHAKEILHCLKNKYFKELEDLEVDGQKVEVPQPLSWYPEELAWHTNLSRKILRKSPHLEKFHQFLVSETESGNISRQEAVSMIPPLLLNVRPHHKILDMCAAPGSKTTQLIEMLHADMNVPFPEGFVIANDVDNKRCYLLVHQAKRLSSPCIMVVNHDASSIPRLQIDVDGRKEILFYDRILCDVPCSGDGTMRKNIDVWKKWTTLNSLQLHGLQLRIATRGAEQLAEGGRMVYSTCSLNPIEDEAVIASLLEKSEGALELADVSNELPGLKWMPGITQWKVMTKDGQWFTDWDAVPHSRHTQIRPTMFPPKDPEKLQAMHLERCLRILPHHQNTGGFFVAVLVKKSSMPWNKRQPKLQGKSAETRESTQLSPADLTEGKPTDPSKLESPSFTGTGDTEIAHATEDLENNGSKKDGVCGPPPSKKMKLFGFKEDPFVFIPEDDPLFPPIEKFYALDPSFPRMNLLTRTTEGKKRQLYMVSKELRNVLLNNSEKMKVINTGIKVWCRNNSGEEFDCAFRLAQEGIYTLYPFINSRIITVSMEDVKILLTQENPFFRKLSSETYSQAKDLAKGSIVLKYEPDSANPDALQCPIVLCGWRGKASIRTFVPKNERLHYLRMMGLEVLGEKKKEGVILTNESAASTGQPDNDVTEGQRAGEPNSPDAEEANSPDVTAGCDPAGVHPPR
# Chain of UniProt Q16621 (Q16621 whole entry, looked up): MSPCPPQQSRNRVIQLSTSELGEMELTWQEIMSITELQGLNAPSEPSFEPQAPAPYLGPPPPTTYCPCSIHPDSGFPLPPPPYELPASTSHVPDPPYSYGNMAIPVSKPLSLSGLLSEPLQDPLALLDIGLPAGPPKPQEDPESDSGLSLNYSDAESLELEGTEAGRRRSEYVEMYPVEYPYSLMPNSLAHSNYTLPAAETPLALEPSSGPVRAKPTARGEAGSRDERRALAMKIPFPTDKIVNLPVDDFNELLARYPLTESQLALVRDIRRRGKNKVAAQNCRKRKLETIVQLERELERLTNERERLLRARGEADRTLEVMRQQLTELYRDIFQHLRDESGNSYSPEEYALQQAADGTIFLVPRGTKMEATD
# Chain of UniProt P43246 (P43246 whole entry, looked up): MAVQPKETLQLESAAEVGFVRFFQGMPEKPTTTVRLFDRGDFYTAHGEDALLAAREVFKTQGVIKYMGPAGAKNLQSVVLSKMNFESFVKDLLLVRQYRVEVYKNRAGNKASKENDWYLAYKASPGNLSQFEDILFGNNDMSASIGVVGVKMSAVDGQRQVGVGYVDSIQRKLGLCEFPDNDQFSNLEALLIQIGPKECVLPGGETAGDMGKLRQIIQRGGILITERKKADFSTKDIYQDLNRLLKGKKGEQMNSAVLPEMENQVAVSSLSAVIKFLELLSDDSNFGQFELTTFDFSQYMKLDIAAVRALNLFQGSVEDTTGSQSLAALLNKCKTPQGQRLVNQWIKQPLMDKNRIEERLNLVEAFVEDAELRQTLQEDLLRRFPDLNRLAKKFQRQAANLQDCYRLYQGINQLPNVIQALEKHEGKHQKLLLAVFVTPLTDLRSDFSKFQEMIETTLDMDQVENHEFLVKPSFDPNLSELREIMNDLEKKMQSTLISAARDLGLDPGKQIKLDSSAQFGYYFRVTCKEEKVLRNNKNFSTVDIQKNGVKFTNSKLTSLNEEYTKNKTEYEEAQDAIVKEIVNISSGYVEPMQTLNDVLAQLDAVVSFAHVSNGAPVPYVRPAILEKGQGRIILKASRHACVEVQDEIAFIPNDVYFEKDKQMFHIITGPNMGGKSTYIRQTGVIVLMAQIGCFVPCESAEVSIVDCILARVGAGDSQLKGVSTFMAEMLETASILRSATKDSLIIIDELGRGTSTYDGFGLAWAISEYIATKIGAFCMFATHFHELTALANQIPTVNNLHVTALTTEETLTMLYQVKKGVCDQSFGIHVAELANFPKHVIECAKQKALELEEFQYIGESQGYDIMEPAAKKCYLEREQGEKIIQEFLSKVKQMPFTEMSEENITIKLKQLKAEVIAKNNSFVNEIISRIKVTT
# Chain of UniProt Q96IV0 (Q96IV0 whole entry, looked up): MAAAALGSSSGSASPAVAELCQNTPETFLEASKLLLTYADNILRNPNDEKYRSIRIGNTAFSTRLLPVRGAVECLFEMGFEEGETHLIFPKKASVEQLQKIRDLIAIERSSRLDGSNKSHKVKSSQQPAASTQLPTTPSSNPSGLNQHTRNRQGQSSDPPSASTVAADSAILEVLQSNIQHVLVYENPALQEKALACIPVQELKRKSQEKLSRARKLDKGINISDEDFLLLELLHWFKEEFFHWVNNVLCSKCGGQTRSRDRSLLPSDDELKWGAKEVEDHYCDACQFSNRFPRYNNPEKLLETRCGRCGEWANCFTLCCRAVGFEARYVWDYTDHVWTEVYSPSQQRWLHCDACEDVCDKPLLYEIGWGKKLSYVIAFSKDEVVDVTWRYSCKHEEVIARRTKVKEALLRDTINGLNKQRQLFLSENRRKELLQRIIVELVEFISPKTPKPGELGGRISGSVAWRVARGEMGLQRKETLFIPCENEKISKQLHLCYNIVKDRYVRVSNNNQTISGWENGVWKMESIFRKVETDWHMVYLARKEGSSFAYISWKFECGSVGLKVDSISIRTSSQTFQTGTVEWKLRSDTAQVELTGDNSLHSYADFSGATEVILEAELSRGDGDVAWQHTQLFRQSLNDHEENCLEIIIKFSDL
Target,log2 fold change [1],log2 fold change [2],log2 fold change [3],log2 fold change [4],log2 fold change (Nexturastat A),log2 fold change (vemurafenib),log2 fold change [5],log2 fold change [6],log2 fold change (givinostat),log2 fold change (barasertib),log2 fold change [7],log2 fold change (volasertib),log2 fold change [8],log2 fold change (epoxomicin),log2 fold change [9],log2 fold change [10],log2 fold change [11],log2 fold change (rosiglitazone),log2 fold change [12],log2 fold change [13]
MSH3 (UniProt P20585),0.029,-0.033,0.021,-0.101,-0.015,0.019,0.053,-0.013,0.002,-0.001,-0.032,-0.179,-0.003,0.062,-0.072,-0.019,-0.028,0.019,-0.008,0.047
MRPS5 (UniProt P82675),0.08,-0.086,-0.005,0.004,0.159,-0.048,0.062,0.016,0.013,0.023,0.005,-0.066,0.181,0.077,-0.048,-0.05,-0.037,-0.005,0.032,0.102
NOL11 (UniProt Q9H8H0),-0.023,0.029,0.004,0.013,-0.024,-0.026,0.003,-0.016,0.015,-0.021,0.029,-0.097,-0.025,-0.015,-0.031,-0.027,-0.005,-0.025,-0.028,0.126
MOV10 (UniProt Q9HCE1),0.044,0.017,-0.055,-0.067,0.221,-0.027,-0.048,0.054,-0.006,-0.05,0.199,0.195,-0.029,-0.156,0.029,0.158,-0.061,-0.044,0.185,0.331
OTULIN (UniProt Q96BN8),0.03,0.002,0.035,0.015,-0.17,-0.023,0.171,-0.018,0.039,0.105,0.045,-0.331,0.074,0.037,-0.093,-0.084,0.054,0.051,0.015,-0.226
NSUN2 (UniProt Q08J23),-0.042,0.013,-0.021,-0.009,0.037,0.016,0.061,0.019,-0.204,0.037,-0.182,-0.286,0.051,-0.044,0.017,-0.044,0.009,0.029,0.025,-0.131
NRDC isoform 2 (UniProt O43847),0.001,-0.053,0.01,0.03,0,0.047,0.051,0.021,0.017,0.037,-0.18,-0.371 (active),0.069,0.038,-0.067,-0.087,0.055,0.073,0,-0.087
NGLY1 (UniProt Q96IV0),-0.034,-0.039,0.052,-0.016,0.102,0.009,0.026,0.016,0.036,0.024,-0.07,-0.367 (active),0.04,-0.071,-0.045,-0.03,0.055,0.01,0.044,-0.116
NFE2 (UniProt Q16621),-0.09,0.064,0.017,0.034,0.044,-0.087,0.043,-0.009,0.087,-0.003,-0.136,-0.227,0.018,0.173,0.012,0.084,0.273,0,-0.015,-0.145
MSH2 (UniProt P43246),0.038,-0.067,0.017,0.066,-0.018,0.069,0.08,0.019,0.083,0.057,-0.103,-0.173,0.039,0.066,-0.034,0.036,0.059,0.046,-0.019,-0.067
PAFAH1B3 (UniProt Q15102),0,-0.096,0.098,0.03,0.019,-0.014,-0.012,0.005,-0.022,0.035,-0.017,0.011,0.042,0.063,-0.102,-0.098,0.069,0.021,-0.012,0.001
NDUFB10 (UniProt O96000),-0.093,-0.008,0.001,0.05,-0.002,-0.019,0,-0.126,-0.023,0.02,-0.008,0.056,-0.007,0.001,0,0.03,-0.005,0.013,-0.043,-0.237 (active)
MRPS31 (UniProt Q92665),-0.015,-0.012,-0.041,-0.017,0.111,-0.041,0.054,-0.012,0.009,-0.007,0.056,0,0.036,-0.015,-0.036,0.014,-0.054,-0.018,0,0.052
MRPS10 (UniProt P82664),0.018,0,0,-0.03,0.097,-0.002,0.006,-0.046,0.063,-0.051,0.02,0.027,0.088,-0.022,-0.021,0.045,0.085,0.003,0.066,0.068
PAK1 isoform 2 (UniProt Q13153),0.035,-0.072,0.114,0.003,-0.01,0.019,-0.036,-0.075,-0.054,-0.001,0.032,-0.022,-0.024,0.046,0.043,-0.122,0.064,0.016,-0.062,-0.031
"NA, A0A0B4J2A0",0.016,-0.028,0.002,-0.006,-0.043,0.017,0.072,-0.091,0.029,0.012,-0.163,-0.036,0.008,0.11,-0.04,-0.055,-0.004,0.049,-0.078,-0.101
